Vaccinia Venus: vaccinia inhibition (Venus reporter); actives 0.46% (n = 330,000); Vaccinia virus Venus reporter expression, fluorescence; Potency, µM (series often up to 36.5 µM), hits mostly inhibitors; calls by dose curve; tested in A549 cells; further: nearly all actives have a fitted effect of over 30% in size
Lassa entry inh: blocks Lassa virus binding to or entry into cells; Lassa virus pseudotype entry inhibition, cell reporter; Potency, µM (top dose mostly 37.9 µM), hits mostly inhibitors; actives 1.2% (n = 300,000); calls by dose curve; tested in HEK293 cells; further: nearly all actives have a fitted effect of over 50% in size
Marburg entry inh: blocks Marburg virus binding to or entry into cells | Potency, µM (series often up to 37.8 µM), actives largely listed as inhibitors | actives 1.8% (n = 300,000) | AID 540276 | Marburg virus pseudotyped entry inhibition, cell reporter; calls by dose curve; tested in HEK293 cells
HCMV inh: inhibitors of human cytomegalovirus. HFF cells, HCMV-luciferase reporter, 72 h; active compounds read low. activity change, negative = inhibition, % at 57.5 µM. actives 4.5% (n = 410,000); in the data active means activity change below about -60%; inconclusive means no clear call, values can overlap the other calls; inactive means above about -39%
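Inhibition of viral replication was scored as loss of reporter luminescence in HFFs infected with HCMV-luciferase (MOI 1 PFU/cell) for 72 h; compounds tested at 2 doses, normalized to buffer and Salinomycin controls.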
Vaccinia mCherry: inhibitors of vaccinia virus infection (mCherry reporter signal); actives 0.63% (n = 310,000); AID 720579; Potency, µM (highest dose often 36.5 µM), usual class: inhibitors; Vaccinia virus mCherry reporter infection, fluorescence; calls by dose curve; tested in A549 cells; further: nearly all actives have a fitted effect of over 35% in size
HCV inhibitor: inhibitors of hepatitis C virus infection. Huh7.5.1 HCVcc-Cre infection, luciferase reporter, 44 h. actives 3.4% (n = 340,000). AID 651820. Potency, µM (series often up to 41.8 µM), usual class: inhibitors
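Cells (1,000/well) were plated 4 h before compound, then infected with HCVcc-Cre virus (~0.5 moi). After 44 h further culture, infection was read as luciferase luminescence following a 15 min substrate incubation at room temperature.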
HCV inh confirm: confirmation of hepatitis C virus inhibitors | Potency, µM (doses to about 41.8 µM), usual class: inhibitors | shares compounds with HCV inhibitor | actives 78% (n = 640) | HCVcc-Cre infectious virus cell assay, luciferase, inhibition | AID 720575; further: nearly all actives have a fitted effect of over 80% in size
HCV cytotox: host cell cytotoxicity counter-screen for HCV inhibitors; shares compounds with HCV inhibitor; HCV host cell line cytotoxicity counterscreen; Potency, µM (doses to about 41.8 µM), actives largely listed as inhibitors; actives 22% (n = 640);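 further: 44 h compound exposure; nearly all actives have a fitted effect of over 55% in size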
Numbers stand for hits; 0 = inactive; ? = inconclusive; - = no result shown; [ ] = dose if it differs, or a comment. Only some compounds are listed: those with a hit (about 7.8% of all), similar ones and a draw of the others. Unless noted, the call rests on the fitted dose curve; in most records, active means well fitted curve in the direction sought with a large enough effect; inconclusive means small, poorly fitted or top-dose-only effect, or another doubt; inactive means no such curve, though single readings can be large; an effect the other way counts as inactive or inconclusive.

SMILES | Vaccinia Venus | Lassa entry inh | Marburg entry inh | HCMV inh | Vaccinia mCherry | HCV inhibitor | HCV inh confirm | HCV cytotox
COc1cccc(NC(=O)CN2C(=O)c3cccc4cccc2c34)c1 | 0 | 0 | ? | 0 | 0 | - | - | -
Cc1c(C(=O)Nc2cccc([N+](=O)[O-])c2)csc1-c1ccccc1 | 0 | ? | ? | -75 | 0 | 7.1µM | 11µM | ?
CCn1c(/C=C2/C(=O)N(C)c3ccccc32)nc2ccccc2c1=O | 0 | ? | 0 | 0 | 0 | 0 | - | -
COc1ccc2oc(=O)c(-c3nnc(NCc4ccco4)s3)cc2c1 | 0 | 0 | ? | 0 | ? | 4.5µM | 0 | ?
Cc1cccc(NC(=O)C2CCN(S(=O)(=O)c3c(C)c(C)cc(C)c3C)CC2)n1 | 0 | ? | ? | 0 | 0 | ? | - | -
Cc1cc(CNC(=O)c2cnn(-c3nccc(-c4ccc5c(c4)OCO5)n3)c2C2CC2)on1 | 0 | - | - | - | 0 | - | - | -
Cc1ccccc1-n1c(=O)/c(=C/c2ccco2)s/c1=C(/C#N)C(=O)Nc1ccccc1 | - | - | 0 | - | - | - | - | -
Cc1ccnc2c(Cl)ccc(Cl)c12 | 0 | - | - | - | 0 | - | - | -
CCC1CCCCN1C(=O)c1cc(COc2ccc3ncccc3c2)on1 (stereo not given) | 0 | ? | ? | -91 | ? | 3.2µM | 1.8µM | 3.1µM
Cc1nn(CCCC(=O)Nc2cc(Oc3ccccc3)cc([N+](=O)[O-])c2)c(C)c1[N+](=O)[O-] | ? | 0 | ? | 0 | ? | ? | - | -
CCOc1ccccc1NC(=O)c1oc2ccccc2c1NC(=O)C1CCCO1 (stereo not given) | 0 | ? | ? | 0 | 0 | ? | - | -
O=C(CN(Cc1ccccc1)C1=NCCS1)c1ccc(Cl)cc1 | - | 0 | ? | 0 | - | 6.3µM | 8.9µM | 0
O=S(=O)(Nc1ccc(-c2ccc(NS(=O)(=O)c3ccccc3)cc2)cc1)c1ccccc1 | ? | ? | 0 | 0 | 0 | 3.2µM | 13µM | 0
CCCCCn1c(=O)[nH]c2cc(C(=O)NCCCN3CCC(C)CC3)ccc2c1=O | - | 0 | ? | 0 | - | 4.5µM | 16µM | 0
CCOC(=O)C1(Cc2ccccc2C(F)(F)F)CCN(C2CCN(C(C)C)CC2)CC1 | - | ? | 7.3µM | -69 | - | 3.2µM | 11µM | 0
CC(C)CNC(=S)N(CCN(C)C)Cc1cc2cc3c(cc2[nH]c1=O)OCO3 | 0 | ? | 0 | 0 | 0 | 4.5µM | 0 | 0
C[C@H]1[C@@H](NC(=O)Nc2ccc(C#N)cc2)CC[C@@]23CCCN2C(=O)CCC[C@@H]13 | - | - | - | 0 | - | - | - | -
O=C(OCCOc1cccc(Cl)c1)c1cc(S(=O)(=O)N2CCCCC2)ccc1N1CCOCC1 | ? | ? | ? | -88 | ? | ? | 3.5µM | 6.3µM
NS(=O)(=O)c1ccc(NC(=O)c2ccc(S(=O)(=O)N3CCc4ccccc43)cc2)cc1 | ? | - | - | 0 | ? | ? | - | -
CCCCn1c(=N)n(CC(O)COc2cccc(C)c2)c2ccccc21 (stereo not given) | - | ? | ? | -63 | - | 8.9µM | 14µM | ?
O=C(Nc1ccc2c(c1)Cc1ccccc1-2)c1cccnc1 | - | ? | 0 | 0 | - | 6.3µM | 0 | 0
COC(=O)C1=C(C)N(Cc2ccccc2)C(=NCc2ccc3c(c2)OCO3)N[C@H]1c1ccccc1 | 0 | - | - | 0 | 0 | ? | - | -
CCOC(=O)c1c(C)[nH]c(C)c1S(=O)(=O)N(C)CC(=O)Nc1ccc(OC)cc1 | 0 | 0 | - | 0 | 0 | - | - | -
Cc1ccc(NC(=O)CN2C(=O)c3ccccc3C2=O)c(C)c1 | 0 | 0 | 0 | 0 | ? | 0 | - | -
COc1ccc(C[C@H]2NC[C@H](O)[C@H]2OC(C)=O)cc1 | 0.89µM | - | - | -98 | 0.45µM | ? | 7µM | 0
SMILES | Vaccinia Venus | Lassa entry inh | Marburg entry inh | HCMV inh | Vaccinia mCherry | HCV inhibitor | HCV inh confirm | HCV cytotox
COc1ccc(-c2csc(NC(C)c3nc4cc(Cl)c(Cl)cc4n3CCCO)n2)cc1 (stereo not given) | ? | - | - | 0 | ? | 8.9µM | 13µM | 0
CCCCSc1nc2sc3c(c2c(=O)n1-c1ccccc1)CCN(C)C3 | - | - | - | 0 | - | ? | 13µM | 0
CCOC(=O)N1CCC(NC(=O)CCc2c(C)nc3c(c(C)nn3C(C)(C)C)c2C)CC1 | - | ? | ? | -73 | - | 5.6µM | 13µM | ?
COc1cc(-c2nc(-c3ccc4c(c3)-c3ccccc3S4(=O)=O)c(-c3ccccc3)[nH]2)cc(OC)c1OC | 0 | ? | 0 | 0 | 0[1.46 µM] | 2µM | 2µM | ?
CC(=O)N(C1CC(C)C(C#N)(C#N)C1(C#N)C#N)N(C)C (stereo not given) | 0 | 0 | ? | 0 | ? | 6.3µM | 0 | 0
Cc1nc(-c2cnn(-c3ccccc3)c2)c2cc(C)oc2n1 | 0 | 0 | ? | 0 | ? | 7.1µM | 16µM | 0
Fc1cccc(-c2cc3nc4c(c(N5CCN(c6cnccn6)CC5)n3n2)CCCC4)c1 | - | - | 0 | - | - | - | - | -
CCOc1cccc2cc(-c3nc4sc5c(c4c(=O)[nH]3)CCC(C)C5)c(=O)oc12 (stereo not given) | 0 | 0 | - | 0 | 0 | - | - | -
Oc1c(N=Nc2ccccn2)ccc2ccccc12 | ? | 1.6µM | 4µM | -101 | ? | 2.5µM | 18µM | ?
C=CCn1c(-c2cccs2)nc2ccccc21 | 0 | 0 | 0 | 0 | - | ? | 0 | 0
CCc1ccc(NC(=O)C2CCN(c3ccc(Sc4ccc(C)cc4)nn3)CC2)cc1 | 0 | 0 | 0 | 0 | 0 | - | - | -
C=CCc1ccc(OCCOc2cccc3ccc(C)nc23)c(OC)c1 | - | 0 | ? | 0 | - | 8.9µM | 13µM | 0
CCN1CCN(CCCOc2ccc(-c3ccccc3)cc2)CC1 | 0 | 0 | ? | 0 | 0 | 2.8µM | 14µM | 0
COc1ccc(-c2cn3c(C)c(C(=O)NCCN4CCOCC4)sc3n2)cc1 | 0 | 0 | 0 | 0 | 0 | ? | - | -
CCN1/C(=C\C(=S)Nc2ccccc2)Sc2ccccc21 | 0 | ? | ? | -61 | 0 | 6.3µM | 14µM | ?
CC(C)NC1CCC(Nc2ccnc3cc(Cl)ccc23)CC1 (stereo not given) | 0 | ? | 2.8µM | ? | 0 | 2.8µM | 4µM | 0
COCCNc1nc(NCc2cccc(OC)c2OC)c2sccc2n1 | 0 | - | - | 0 | 0 | - | - | -
COc1cccc(Cc2nc3ccccc3nc2SCC(=O)Nc2ccccc2F)c1 | 0 | 0 | - | 0 | 0 | - | - | -
O=C(CNC(=O)c1ccccc1F)OCc1cc(=O)n2ccsc2n1 | 0 | 0 | - | 0 | 0 | - | - | -
C=CCc1c(C)nc2nc(SCC(=O)Nc3ccc(OCC)cc3)nn2c1C | 0 | 0 | - | 0 | 0 | - | - | -
Cc1cccc(CN2C(=O)N/C(=C/c3cc(C)n(-c4cc(C)ccn4)c3C)C2=O)c1 | 0 | 11µM | ? | - | - | 1.8µM | 16µM | 0
NS(=O)(=O)c1ccc(CCNC(=O)c2nc(SCc3ccccc3F)ncc2Cl)cc1 | 0 | 0 | 0 | 0 | 0 | - | - | -
Cc1cccc2c1-c1sc(C(=O)NCCCN3CCC(C)CC3)cc1CO2 | - | - | - | ? | - | 5µM | 25µM | 0

Source: PubChem BioAssay (National Center for Advancing Translational Sciences (NCATS))
